What all share (test): NCI-60 one-dose screen, 48 h (100 = growth as untreated, 0 = no growth, -100 = all killed)
Common to all, as to conditions: 10 µM unless noted

Experiment [1] concerns NCI-H23 lung.
Experiment [2] deals with NCI-H226 lung.
The test system of experiment [3] is NCI-H322M lung.
Experiment [4] relates to HOP-62 NSCLC.
The test system of experiment [5] is NCI-H460 lung.
Experiment [6] has as its system HOP-92 NSCLC.
Experiment [7] has as its system A549/ATCC NSCLC.
The subject of experiment [8] is 786-0 renal.
The test system of experiment [9] is COLO 205 colon.
Experiment [10] deals with DU-145 prostate.
In experiment [11] the test system is K-562 leukemia.
The test system of experiment [12] is MALME-3M melanoma.
The subject of experiment [13] is MDA-MB-231 breast.
Experiment [14] concerns RXF 393 renal.
Experiment [15] deals with SF-268 CNS.
Experiment [16] concerns SF-539 CNS.
The subject of experiment [17] is UACC-257 melanoma.
Experiment [18] deals with M14 melanoma.
Experiment [19] deals with SF-295 CNS.

The structures appear in SMILES notation. The panel holds about 83,000 compounds, 20% with a hit somewhere; the sample as a whole holds those more often.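 The test compound was applied at a single concentration to cells in 96-well plates for 48 hours, and percent growth was recorded.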 Values without a mark were called inactive. Calls of active or inactive are those of the source. The calls were made as follows: active = growth percent below 10; inactive = the rest.

Turning to `CC1CC=CCC1C1OCC(C)(C)CO1` (stereo unspecified), the growth in [1] was 108%; in experiment [2], 99.9%; in experiment [3], 105%; in experiment [4] it was 89.3%; in [5], 109%; in experiment [6], 106%. For the same compound, the growth in experiment [7] was 96.7%; in experiment [8], 97.6%; in experiment [9] it was 111%; in experiment [10] it was 108%; in experiment [11] it was 102%; in [12] it was 109%. Moreover, the growth in experiment [13] was 112%; in experiment [14], 103%; in experiment [15] it was 106%; in experiment [16], 95.5%; in experiment [17], 97%; in [18] it was 101%.
In the case of `O=C1/C(=C/c2cccc(Cl)c2)CCc2ccccc21`, the growth was 101% in [1]; 98.5% in [2]; 98.5% in [3]; 105% in experiment [4]; 107% in experiment [5]; 72.6% in experiment [6]. The growth in [7] is 90.2%; in [8], 94.8%; in experiment [9], 111%; in [10], 106%; in experiment [11], 46.4%; in [12], 100%. Besides, the growth in experiment [13] was 98.9%; in [14], 110%; in experiment [15] it was 99.4%; in [19] it was 85.5%; in experiment [16], 103%; in [18] it was 103%.
Consider `CCCCCCCSc1ncnc2[nH]ncc12`, for which the growth in [1] was 93.9%; in [2], 77.4%; in experiment [3] it was 93.9%; in experiment [4], 95.7%; in experiment [5] it was 103%; in experiment [6] it was -2.1% (active). The growth in [7] is 101%; in [8] it was 76.3%; in [9], 93.9%; in experiment [10], 89.5%; in experiment [11], 88.8%; in experiment [12], 120%. Further, the growth in [13] is 84.4%; in experiment [14] it was 61.2%; in [15] it was 82.3%; in experiment [16], 87.5%; in [17], 104%; in experiment [18] it was 109%.
As to `CCCCCc1c(C)[nH]c(/C=C2\N=C(c3ccc[nH]3)C=C2Oc2ccc(Cl)cc2)c1C`, the growth was -46.3% [100 µM] (active) in experiment [1]; 11.9% [100 µM] in experiment [2]; 20.5% [100 µM] in experiment [3]; -6.67% [100 µM] (active) in experiment [4]; 2.82% [100 µM] (active) in [5]; -10.7% [100 µM] (active) in experiment [6]. Also, the growth in [7] was -51.5% [100 µM] (active); in experiment [8], -18.2% [100 µM] (active); in experiment [9], -85.5% [100 µM] (active); in experiment [10], 3.42% [100 µM] (active); in [11] it was 0.896% [100 µM] (active); in experiment [12], -59.3% [100 µM] (active). The growth in experiment [13] was -38.7% [100 µM] (active); in experiment [14] it was -2.91% [100 µM] (active); in [15] it was -72.6% [100 µM] (active); in experiment [19] it was -72.9% [100 µM] (active); in [17], -25.4% [100 µM] (active); in experiment [18], -88.5% [100 µM] (active).
As to `COc1ccc(/C=C2\CCc3ccccc3C2=O)cc1`, the growth was 90.3% in experiment [1]; 103% in experiment [2]; 98.1% in experiment [3]; 85.8% in experiment [4]; 102% in experiment [5]; 84.2% in experiment [6]. Besides, the growth in experiment [7] is 77.4%; in experiment [8] it was 91.5%; in [9], 106%; in experiment [10] it was 98.2%; in [11], 20.7%; in [12], 86.1%. The growth was 87.3% in experiment [13]; 103% in [14]; 100% in experiment [15]; 32.5% in [19]; 105% in experiment [16]; 99.2% in experiment [18].
As to `CNc1nc(NC2CCCC2)nc(Sc2ccc(OC)cc2)n1`, the growth in experiment [1] was 39.4% [100 µM]; in experiment [2], 46.4% [100 µM]; in experiment [3] it was 68.5% [100 µM]; in experiment [4], 53.4% [100 µM]; in experiment [5], 10.2% [100 µM]; in [6], -42.7% [100 µM] (active). Further, the growth in [7] is 20.3% [100 µM]; in experiment [8], 13% [100 µM]; in experiment [9] it was 22.5% [100 µM]; in experiment [10] it was 26.5% [100 µM]; in [11], 9.58% [100 µM] (active); in experiment [12], -11.9% [100 µM] (active). For the same compound, the growth in experiment [13] was -30.9% [100 µM] (active); in experiment [14], 32% [100 µM]; in experiment [15] it was 25.7% [100 µM]; in [16] it was 49.2% [100 µM]; in experiment [17], 31.4% [100 µM]; in experiment [18] it was 16.7% [100 µM].
Turning to `CC(C)CNc1nc(N=[N+]=[N-])nc(NCC(C)C)n1`, the growth in experiment [1] is 59.9% [100 µM]; in experiment [2], 75.8% [100 µM]; in experiment [3], 92.5% [100 µM]; in experiment [4], 84.1% [100 µM]; in [5], 68.8% [100 µM]; in experiment [6], -6.14% [100 µM] (active). Further, the growth in experiment [7] is 56.3% [100 µM]; in experiment [8], 55.5% [100 µM]; in [9], 99.2% [100 µM]; in experiment [10], 80.1% [100 µM]; in [11], 33.5% [100 µM]; in experiment [12], 72.7% [100 µM]. Moreover, the growth in experiment [13] is 48.5% [100 µM]; in [14], 70.8% [100 µM]; in [15], 63.3% [100 µM]; in experiment [19], 36.5% [100 µM]; in experiment [17], 62.7% [100 µM]; in [18], 57.7% [100 µM].

The values above are taken from PubChem BioAssay (NCI).
